Source: publication PMC5540273 (PLoS ONE, 2017)

Test system: ANKK1
Conditions: concentration: 1 μM, replicates: in singlicate; n = 1
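Note: KINOMEscan kinase panel screen.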

Compound	%Inh [%]
Cc1c2ccc(N(C)c3ccnc(Nc4cccc(S(N)(=O)=O)c4)n3)cc2nn1Cc1ccccc1.Cl.Cl [GW787226]	0
Fc1ccc(-c2ncn(CCCN3CCOCC3)c2-c2cccnc2)cc1 [SB-211743]	0
COc1ccc(Nc2ncc(C#N)c(Nc3ccccc3C(N)=O)n2)cc1N1CCN(C)CC1.Cl [GSK1558669]	52
O=c1cc(N2CCOCC2)nc2n(Cc3cccc4ccccc34)ccn12 [GSK2333389]	0
CCc1nc(-c2cccc(C)c2)c(-c2ccnc(NCc3ccccc3)c2)s1	0
O=C(NCCNc1ccnc(Nc2ccc(F)cc2)n1)c1cc2ccccc2s1 [GSK1379874]	0
O=C(NCCNc1ccnc(Nc2ccc(F)cc2)n1)Nc1ccccc1F [GSK1379880]	0
CN(C(=O)c1ccc(-c2cc(-c3c[nH]nc3-c3ccccn3)ccn2)cc1)C1CCOCC1 [GW810083]	0
O=C(Nc1n[nH]c2cc(-c3cccc(F)c3)ccc12)C1CC1 [SB-735464]	0
Cc1nnc(-c2ccc(C)c(-c3ccc(C(=O)Nc4ccc(NS(C)(=O)=O)cc4)cc3)c2)o1 [GW702865]	14
COc1ccc(S(=O)(=O)NC2CCN(c3cc(C)nc(Nc4cccc(C#N)c4)n3)CC2)cc1.O=C(O)C(F)(F)F [GSK1653539]	14
O=C(NOCC1CC1)c1ccc(F)c(F)c1Nc1ccc(I)cc1Cl	0
COc1cc2c(cc1OC[C@@H](O)CO)ncc1c3ccc(C#N)cc3[nH]c21	73
NS(=O)(=O)CCc1cccc(Nc2nccc(-c3c(-c4cccc(NC(=O)c5c(F)cccc5F)c4)nn4ccccc34)n2)c1 [GSK336735]	83
COc1ccc(CNC(=O)NC2CCN(c3ccnc(Nc4ccc(OC)cc4)n3)C2)cc1 (stereo not shown) [GSK1379727]	0
c1ccc(-c2cc(-c3c[nH]nc3-c3ccccn3)ccn2)cc1 [GW576604]	0
Cn1cc(-c2ccc3c(c2)CCN3C(=O)Cc2ccccc2Cl)c2c(N)ncnc21 [GSK2608885]	4

Compound	%Inh [%]
Cc1nnc(-c2ccc3ncc(-c4ccc(S(C)=O)cc4)n3c2)o1 (stereo not shown)	0
Cc1ccc(NC(=O)c2ccnc(N3CCN(C)CC3)c2)cc1-c1ccc(C(=O)NCC2CC2)cc1 [GW775604]	0
CN(C1=C(c2ccccc2)C(=O)NC1=O)c1ccccc1 [SB-334860]	9
Cc1ccc(C(=O)NCC(N)=O)cc1-n1c(C)cc(OCc2ccc(F)cc2F)c(Br)c1=O	0
NCC(NC(=O)c1cc(-c2cn[nH]c2)c(-c2ccnc3[nH]ccc23)s1)c1ccccc1.O=C(O)C(F)(F)F.O=C(O)C(F)(F)F (stereo not shown) [GSK1325775]	0
CNc1ncnc2[nH]ncc12 [SKF-18355]	0
CCCCCc1nc2c(N)ncnc2n1CCCCC [SKF-97255]	0
C[C@@H](Oc1cc(-n2cnc3ccc(NC(=O)NC(C)(C)C)cc32)sc1C(N)=O)c1ccccc1Cl [GSK346294]	8
Cl.Oc1cccc(Nc2ccnc3cc(-c4ccncc4)ccc23)c1 [GW494601]	43
O=C1NC(=O)C(N2CCc3ccccc32)=C1c1cccc(Cl)c1 [SB-408010]	1
Cc1cn2c(=O)cc(N3CCOCC3)nc2n1Cc1cccc(Cl)c1Cl [GSK2334006]	0
Cl.Cl.Cl.Fc1ccc(-c2ncn(C3CCNCC3)c2-c2ccnc(Nc3ccccc3)n2)cc1 [SB-238039]	0
N#Cc1c(N2CCOCC2)sc(-c2ccn[nH]2)c1-c1ccc(Cl)cc1	0
CC(=O)Nc1ccc(COc2ccc(Nc3ccnc4cc(-c5ccccn5)ccc34)cc2)cc1.Cl [GW440148]	8
O=c1cc(N2CCOCC2)nc2n(Cc3cccc(C(F)(F)F)c3)ccn12 [GSK2297543]	5
Fc1ccc(-c2nn3c(OCC(F)(F)F)cccc3c2-c2ccncc2)cc1 [GW514784]	25
Cc1cccc(-c2nc(Nc3ccc4ncsc4c3)c3ccccc3n2)n1 [GW867588]	0
